# Screens (PubChem BioAssay)
# a7 integrin act: activators of alpha7 integrin expression for muscular dystrophy; alpha7betagal myoblasts, beta-gal FDG fluorescence, 48 h; Potency, µM (top dose mostly 38.3 µM), without a hit: at the highest dose activation, most hits filed as activators; actives 0.064% (n = 350,000);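 also: potency is read from the fitted curve at half-maximal effect; 100% = response of the positive control SU9516; nearly all actives have a fitted effect of over 60% in size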
#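 Alpha7betagal+/- myoblasts (passage 13) were plated 16-24 hr, then exposed to compounds (1:260 dilution of DMSO stock) for 48 hours at 37C. After MPER lysis, β-galactosidase reporter activity was read as FDG fluorescence (ex 480/em 540) after 30 minutes.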
# MBNL1-CUG inh: inhibitors of human MBNL1 binding to CUG repeat RNA; Q9NR56; TR-FRET MBNL1-His/biotin-(CUG)12 binding, 665/545 ratio; Potency, µM (top dose mostly 57.5 µM), for inactives: at the top dose activity change, negative = inhibition, most hits filed as inhibitors; actives 0.036% (n = 280,000); AID 2675; active = well fitted inhibition curve with a large enough effect in the signal ratio, with a control signal flat, not every such curve was filed as active; inconclusive = small, poorly fitted or top-dose-only effect, or effect the other way, or a change in a side signal; inactive = no such curve, though single readings can be large or run the other way; the % refers to the signal ratio; also: potency is read from the fitted curve at half-maximal effect; % is scaled to controls: 0 for no effect and ±100 for the full control effect
#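 Inhibition of protein-RNA binding appears as loss of TR-FRET between terbium anti-His antibody on MBNL1-His and streptavidin-XL665 on biotin-(CUG)12. Activity is normalized to buffer-only and uninhibited-complex controls.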
# D3 antag: D3 dopamine receptor (human) antagonism. AID 652054. max response, negative = inhibition, %. actives 2.5% (n = 360,000). D3R cells, DiscoveRx beta-arrestin luminescence, antagonist mode; active compounds read low. P35462; in the data active = max response below about -50%; inconclusive = no clear call, values can overlap the other calls; also: % is scaled to controls: 0 for no effect and ±100 for the full control effect
# Target sequence (P35462 whole entry, looked up): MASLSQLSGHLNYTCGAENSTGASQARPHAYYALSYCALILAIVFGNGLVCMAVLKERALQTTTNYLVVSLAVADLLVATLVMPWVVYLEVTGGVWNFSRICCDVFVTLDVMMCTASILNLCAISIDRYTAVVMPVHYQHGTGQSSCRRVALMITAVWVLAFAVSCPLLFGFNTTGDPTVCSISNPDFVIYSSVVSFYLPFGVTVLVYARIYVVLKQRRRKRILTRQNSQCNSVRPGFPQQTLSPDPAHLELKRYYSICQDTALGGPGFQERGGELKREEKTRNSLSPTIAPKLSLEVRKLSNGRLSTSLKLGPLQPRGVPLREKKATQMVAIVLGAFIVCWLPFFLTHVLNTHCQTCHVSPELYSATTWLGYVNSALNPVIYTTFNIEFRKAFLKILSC
#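 Cells expressing the human receptor were seeded at 1500 cells/well, incubated overnight at 37 degrees C in 5% CO2, then exposed to library compounds with dopamine controls for 90 minutes at 37 degrees C before luminescent detection.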
# PTHR1 ag: agonists of human PTHR1 parathyroid hormone receptor. Potency, µM (top dose mostly 115 µM), for the others: top-dose activation, usual class: activators. HEK293 GP2 PTHR1 cells, GloSensor cAMP luminescence, 1 h. actives 0.075% (n = 410,000). Q03431; also: potency is read from the fitted curve at half-maximal effect; nearly all actives have a fitted effect of over 55% in size
#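 HEK-293-derived GP2 cells expressing PTHR1 and a GloSensor cAMP reporter, 3,000/well, plated overnight, given luciferin plus IBMX (each 0.5 mM as added) for 1 h at 37 °C, then compound for 1 h at 37 °C. Luminescence was read after 15 min at room temperature.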
# CBFb RUNX1 block: inhibitors of human CBF-beta and RUNX1 interaction. Q01196+Q13951. AlphaScreen CBFb-His/RUNX1-biotin binding, biochemical. Potency, µM (highest dose often 59.8 µM), without a hit: at the highest dose activity, negative = inhibition, usual class: inhibitors. 230,000 tested, under 10 active; also: % of control where 0% means no effect
#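 Inhibition was taken as any reduction in AlphaScreen signal from the CBF-beta–RUNX1 pair (His and biotin tags, 30 nM each), measured after compound (15 min) and bead (90 min) incubations at room temperature.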
# DRD3 agonist: agonists of human D3 dopamine receptor. P35462. D3R DiscoveRx beta-arrestin cells, luminescence, 90 min. max activation, %. actives 0.58% (n = 410,000). AID 652048; in the data active = max activation above about 30%; also: 0% is about no effect
#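 Cells at 1500/well, incubated overnight, then treated with pinned compounds (dopamine as control) for 90 min at 37 degrees C. DiscoveRx reagent added for 30 - 60 minutes at room temperature; luminescence read.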
# Active calls of the source: *; i = inactive; ? = inconclusive; . = not tested or not shown; [ ] = remark or other dose. Most compounds without a hit are left out; they make up all but 2.8% or so of the library. Unless noted, calls follow the shape of the dose curve; as a rule, active = well fitted curve in the direction sought with a large enough effect; inconclusive = small, poorly fitted or top-dose-only effect, or another doubt; inactive = no such curve, though single readings can be large; an effect the other way counts as inactive or inconclusive.
SMILES,a7 integrin act,MBNL1-CUG inh,D3 antag,PTHR1 ag,CBFb RUNX1 block,DRD3 agonist
CCOC(=O)c1cc(-c2ccccc2)n(CCCC(=O)Nc2ccc(C)c(Cl)c2)c1C,.,.,.,-39%,.,-9
CC(=O)Nc1ccc(Sc2ncccc2C(=O)Nc2ccc(OC(F)(F)F)cc2)cn1,-20%,-11%,-21,i,9%,-2
COc1ccc(N2CCN(C(=O)CSc3nnc4c5cc(C)ccc5n(C)c4n3)CC2)cc1,-10%,16%,21,-4%[57.5 µM],-6%,43*
CC(Cc1ccsc1)NC(=O)CCc1nnc(CCc2ccccc2)o1 (stereo not drawn),37%,-9%,-8,i,4%,0
N#CC1=C(c2ccccc2)/C(=C/c2ccccc2)OC1=O,-37%,2%,-59*,-33%,-6%,-11
CCN(C#N)c1nc(NC(C)C)nc(NC(C)C)n1,-13%,-2%,15,-22%[57.5 µM],9%,32*
O=C(Cn1cc(COc2ccc(Cl)c(Cl)c2)nn1)NS(=O)(=O)c1ccccc1C(F)(F)F,.,.,-67*,i,.,-5
COCCNC(=O)C1(C)CCCN(CCOc2ccc(Cl)cc2)C1 (stereo not drawn),.,.,-55*,?,.,-6
CC1CCN(CCCNC(=O)C2CCCN(c3ncnc4c3nc3n4CCCCC3)C2)CC1 (stereo not drawn),2%,-9%,-16,i,.,-6
CC(C)=CCC12Oc3cc(O)ccc3C1(O)Oc1cc(O)c([C@H]3C=C(C)CC(c4ccc(O)cc4O)[C@H]3C(=O)c3ccc(O)cc3O)c(O)c1C2=O (stereo partly drawn),-20%,.,-52*,-19%,.,-44
O=[N+]([O-])c1cc(C(F)(F)F)cc([N+](=O)[O-])c1NCCNC(=S)Nc1cccc(F)c1,-76%,?,8,-33%,?,-2
Cc1nn(CC(=O)NCCCN2CCC(Cc3ccccc3)CC2)c(=O)c2cc(-c3ccccc3)nn12,-14%,0%,-88*,i,.,3
O=C(N/N=C/c1cc([N+](=O)[O-])ccc1O)C12CC3CC(CC(C3)C1)C2,-11%,-1%,-93*,-28%,9%,-28
CC#CCC(C)[C@H](O)/C=C/[C@@H]1[C@H]2C/C(=C/CCCC(=O)O)C[C@H]2C[C@H]1O (stereo partly drawn),.,.,.,.,.,-22
Cc1ccc(N2C(=O)c3ccccc3C2=O)cc1,7%,14%,?,-14%,9%,1
O=C(NC1CCCC1)C(c1ccc(F)cc1)N1CCC(O)(c2ccc(Cl)cc2)CC1 (stereo not drawn),.,.,-93*,i,.,-15
Cn1c(=O)c2c(nc(CN3CCN(C(c4ccccc4)c4ccccc4)CC3)n2CC(N)=O)n(C)c1=O,18%,-4%,-50*,?,-2%,0
Cc1cccc(S(=O)(=O)NC(=O)C2(C)CCN2C(=O)Cc2ccc(C(C)(C)C)cc2)c1 (stereo not drawn),.,.,-9,-23%,.,-7
Cc1ccc(/C=N/NC(=O)c2c[nH]c3ccccc23)s1,10%,?,-19,0%[57.5 µM],2%,-16
Cc1ncoc1C(=O)NC1CCCc2c1cnn2-c1cc(F)cc(F)c1 (stereo not drawn),-5%,.,13,-1%,.,7
CCN(CC)CCCNC(=O)Cn1ncn2cccc2c1=O,22%,-1%,-73*,-1%,2%,-8
Cc1ccccc1N1CCN(CCc2nnc3n2CCCC3)CC1,.,.,.,.,.,35*
Cc1ccc(N(CC(O)CN2CCCCC2)S(=O)(=O)c2ccccc2)cc1 (stereo not drawn),32%,-4%,-77*,i,.,-19
COc1cc(/C=C/c2ccc3cccc(O)c3n2)ccc1O,-59%,34%,-52*,-36%,.,-12
COc1ccc(C(=O)N(C)CC2CCN(CCc3cccc(C(F)(F)F)c3)CC2)cc1C,-55%,-7%,-77*,-19%,.,-27
SMILES,a7 integrin act,MBNL1-CUG inh,D3 antag,PTHR1 ag,CBFb RUNX1 block,DRD3 agonist
O=c1n(Cc2ccc(F)cc2)c2ccccc2c2nc(-c3ccccc3)nn12,.,.,.,i,.,5
O=C1c2ccccc2[C@@H]2C[C@@H](O)[C@H](Nc3cccc4ccccc34)CCN12,-1%,.,-56*,-34%,.,-53
O=C1C=CC(=O)c2c(O)c(N3CCN(CCOCCO)CC3)c(Br)c(O)c21,-57%,.,-95*,-32%,.,-18
COc1ccc2nc(NC(=O)c3nc(S(=O)(=O)Cc4ccccc4F)ncc3Cl)sc2c1,.,.,.,-59%,.,-20
COc1ccc(CNC(=O)CCc2c(C)c3ccc(OC)c(C)c3oc2=O)cc1OC,.,.,.,-15%,.,7
COC(=O)c1sccc1NC(=O)Nc1ccc(C)cc1,-3%,-5%,-2,-24%,.,55*
COc1ccc(C(=O)NCC(=O)OCC(=O)Nc2ncc(Cl)cc2Cl)cc1[N+](=O)[O-],0%,.,5,i,.,-3
CC1CCN(S(=O)(=O)c2ccc(NC(=O)CN3CCN(c4ccccc4)CC3)cc2)CC1,-16%,-2%,12,-10%[57.5 µM],7%,110*
COc1ccc(NC(=O)c2nc(S(=O)(=O)Cc3cccc(C)c3)ncc2Cl)c(OC)c1,-2%,?,-116*,i,.,-9
COc1cc(Cl)c(CN2CCCC(CO)(Cc3cccc(Cl)c3)C2)cc1OC (stereo not drawn),-6%,-9%,32,i,.,2
COc1ccc2nc(-c3ccccc3)[nH]c(=O)c2c1,40%,.,-16,-35%,.,-13
O=C(CCN1CCN(c2ccccc2)CC1)c1ccc(Cl)cc1,7%,-1%,-70*,-13%,.,-3
CCOc1cc(CNCc2ccccn2)ccc1OCC(=O)NC1CCCCC1,-3%,-2%,-89*,-20%[57.5 µM],-16%,-23
S=c1[nH]nc(-c2ccccc2)n1C1C=CCCC1 (stereo not drawn),0%,2%,-55*,-2%[57.5 µM],-6%,-3
CC1CCN(CCOCCOc2ccccc2-c2ccccc2)CC1,-45%,5%,-82*,-6%,-17%,-20
Cc1cc(OCCOCC[N+](C)(C)Cc2ccccc2)ccc1C(C)(C)CC(C)(C)C,.,.,.,.,.,-21
CC1CCN(CCCOc2ccc(Br)cc2Cl)CC1,-73%,-5%,-62*,-4%,0%,-15
OC[C@]1(O)OC[C@@H](O)[C@H](O)[C@@H]1O,.,.,.,.,.,2
